{
  "source": "PubChem BioAssay AID898",
  "about": "(University of Pittsburgh Molecular Library Screening Center, 2007)",
  "note": "Screen size: about 140,000 compounds; about 220 (0.16%) were called active. The sample holds actives, similar compounds and a random draw of the others, so the mix is not that of the screen. No stated cut-off is given here; in the data, active means inhibition above about 50%; inactive means the rest.",
  "data": [
    {"tested_on": "YopH tyrosine phosphatase [Yersinia enterocolitica]", "assay": "inhibition of Yersinia YopH phosphatase – biochemical, fluorescence Ex485/Em525, primary screen (AID 898)", "details": "stronger effect = higher value, concentration not given here", "values": [
      {"smiles": "O=C(NC(=S)Nc1cc(C(F)(F)F)ccc1N1CCOCC1)c1ccc(-c2cccc(Cl)c2)o1", "inhibition": "-11.4% (inactive)"},
      {"smiles": "COc1ccccc1N1N=C(c2cccs2)CC1c1ccccc1", "note": "(centres undefined)", "inhibition": "-12.8% (inactive)"},
      {"smiles": "COc1ccc(-c2cc(C(F)(F)F)nc(SCC(=O)Nc3ccc4c(c3)OCO4)n2)cc1OC", "inhibition": "-21.2% (inactive)"},
      {"smiles": "Cc1ccc(N(C(=O)C(F)(F)F)C(C(=O)NC2CCCCC2)c2ccncc2)cc1C", "note": "(centres undefined)", "inhibition": "-8.07% (inactive)"},
      {"smiles": "CCCCNC(=O)CCn1c(=O)c2ccccc2n(Cc2cc(C)ccc2C)c1=O", "inhibition": "-41.6% (inactive)"},
      {"smiles": "CC1(C)C2CC=C(/C=N/NC(=O)c3ccc(Cl)cc3)C1C2", "note": "(centres undefined)", "inhibition": "-29.6% (inactive)"},
      {"smiles": "Cc1ccc(-c2cc(C(=O)N/N=C/C=C/c3ccccc3)n[nH]2)o1", "inhibition": "-23% (inactive)"},
      {"smiles": "NNc1nc2c(Cl)cccc2s1", "inhibition": "-22% (inactive)"},
      {"smiles": "NC1=NC(=O)S/C1=C\\c1ccc(O)cc1", "inhibition": "-36.5% (inactive)"},
      {"smiles": "Cc1cc(C(=O)CSc2nc(N)cc(=O)[nH]2)c(C)n1-c1cccc(F)c1", "inhibition": "-16.4% (inactive)"},
      {"smiles": "NC1=NN(c2cccc(C(=O)O)c2)C(=O)C1", "inhibition": "-7.9% (inactive)"},
      {"smiles": "Cc1ccc(-c2csc(NNC(=O)c3ccccc3)n2)cc1", "inhibition": "-36.8% (inactive)"},
      {"smiles": "Cc1cccc(N2C(=O)SC(SC(=Nc3ccccc3)Nc3ccccc3)C2=O)c1", "note": "(centres undefined)", "inhibition": "-18.8% (inactive)"},
      {"smiles": "COCCCN(C(=S)Nc1c(C)cc(C)cc1C)C(C)c1ccncc1", "note": "(centres undefined)", "inhibition": "-22.6% (inactive)"},
      {"smiles": "C/C(=N\\NC(=O)CCn1nc(C)cc1C)C(C)(C)C", "inhibition": "-8.98% (inactive)"},
      {"smiles": "CCCC(NC(=O)c1ccco1)c1nc2ccccc2[nH]1", "note": "(centres undefined)", "inhibition": "-24.8% (inactive)"},
      {"smiles": "O=C(NNC(=O)c1cc2c(s1)CCCC2)c1ccccc1", "inhibition": "-2.47% (inactive)"},
      {"smiles": "CC(NC(=O)C(=O)NN=C1CCC(C(C)(C)C)CC1)c1ccccc1", "note": "(centres undefined)", "inhibition": "-22% (inactive)"},
      {"smiles": "CCOC(=O)c1cccnc1NC(=O)c1ccncc1", "inhibition": "-10.3% (inactive)"},
      {"smiles": "COC(C(=O)Nc1ccc(C(C)=O)cc1)c1ccccc1", "note": "(centres undefined)", "inhibition": "-28.2% (inactive)"},
      {"smiles": "CC(C)CNC(=O)COC(=O)c1ccccc1OCC(=O)Nc1ccc(Br)cc1", "inhibition": "-23.1% (inactive)"},
      {"smiles": "COc1cccc(-n2c(SCC(=O)c3c[nH]c4ccccc34)nc3ccccc3c2=O)c1", "inhibition": "-22.8% (inactive)"},
      {"smiles": "Cc1nonc1C(=O)N/N=C/c1ccc(O)cc1", "inhibition": "-21.7% (inactive)"},
      {"smiles": "Cc1ccc2[nH]cc(CCCN3C(=O)c4ccccc4C3=O)c2c1", "inhibition": "-23.7% (inactive)"},
      {"smiles": "O=C(/C(=C/c1cccc(Cl)c1)c1nc2ccccc2[nH]1)c1ccccc1", "inhibition": "-25% (inactive)"},
      {"smiles": "O=C(NC(CC(=O)N1CCN(c2ccccc2)CC1)c1ccccc1)c1ccccc1Cl", "note": "(centres undefined)", "inhibition": "-12% (inactive)"},
      {"smiles": "CCNC(=S)N(CCc1c(C)[nH]c2ccc(C)cc12)Cc1ccco1", "inhibition": "-11.6% (inactive)"},
      {"smiles": "CCOc1ccc(Oc2nc(C)cc(OC)n2)nn1", "inhibition": "-16% (inactive)"},
      {"smiles": "CN1CCN(c2ccc(NC(=O)c3ccc4c(c3)[nH]c(=O)n4Cc3ccc(F)cc3)cc2)CC1", "inhibition": "-24.8% (inactive)"},
      {"smiles": "CCN(CC)CCn1c(/N=C/c2cc(Br)ccc2O)nc2ccccc21", "inhibition": "-20.7% (inactive)"},
      {"smiles": "Cc1ccccc1-n1nc(C)c2c1N=C1C(Cl)=CC(Cl)=CN1C2c1ccc(C(=O)O)cc1", "note": "(centres undefined)", "inhibition": "-22.9% (inactive)"},
      {"smiles": "CCOC(=O)c1c(C)[nH]c(=S)c(C#N)c1-c1ccccc1", "inhibition": "-37.4% (inactive)"},
      {"smiles": "COc1ccc(C(CC(=O)c2ccccc2)S(=O)(=O)c2ccccc2)cc1", "note": "(centres undefined)", "inhibition": "-12.2% (inactive)"},
      {"smiles": "COc1ccc(NC(=O)c2sc(N3CCOCC3)nc2-c2ccccc2)c(OC)c1", "inhibition": "-1.88% (inactive)"},
      {"smiles": "CCCCCOc1ccc(/C=C/C(=O)NCCc2nc3ccccc3[nH]2)cc1OC", "inhibition": "-36.7% (inactive)"},
      {"smiles": "CC(C)Nc1nnc(SCC(=O)c2c[nH]c3ccccc23)s1", "inhibition": "-37.7% (inactive)"},
      {"smiles": "Cc1coc2c(O)cc3c(c12)OC1(N2CCCCC2)C(=O)NCCCC31", "note": "(centres undefined)", "inhibition": "73% (active)"},
      {"smiles": "COc1ccc(-c2nnc(SCC(=O)c3cccs3)o2)c(OC)c1", "inhibition": "90.3% (active)"},
      {"smiles": "C=CCNCCCCOc1ccccc1", "inhibition": "-29.1% (inactive)"},
      {"smiles": "CN(C)c1ccnc2sc(C(=O)c3ccccc3)c(N)c12", "inhibition": "9.26% (inactive)"},
      {"smiles": "COc1ccc(C/C(C)=N/NC(=O)c2cc(C)oc2C)cc1", "inhibition": "-13.9% (inactive)"},
      {"smiles": "Cc1ccc(O)c(-c2cc(C(=O)Nc3c(C)n(C)n(-c4ccccc4)c3=O)[nH]n2)c1", "inhibition": "-27% (inactive)"},
      {"smiles": "Cc1ccc(N(Cc2cc3ccccc3[nH]c2=O)C(=O)c2cccs2)cc1", "inhibition": "-10.8% (inactive)"},
      {"smiles": "Clc1ccc(C2=CSC3=Nc4cccc5cccc(c45)N23)cc1", "inhibition": "76.1% (active)"},
      {"smiles": "COc1ccc(-n2c(C)cc(C(=O)CSc3nnc(-c4cccs4)o3)c2C)cc1", "inhibition": "-23.9% (inactive)"},
      {"smiles": "Cc1c(NC(=S)Nc2ccccc2)c(=O)n(-c2ccccc2)n1C", "inhibition": "-29.6% (inactive)"},
      {"smiles": "CN1CCN(c2ccc(S(=O)(=O)N3CCCCC3)cc2NC(=O)Cc2ccccc2F)CC1", "inhibition": "-23.6% (inactive)"},
      {"smiles": "CCCCNC(=O)C1CCC(CNS(=O)(=O)c2ccc(NC(C)=O)cc2)CC1", "note": "(centres undefined)", "inhibition": "-25.8% (inactive)"},
      {"smiles": "C/C(=N/NC(=S)Nc1ccccc1)c1ccc2c(c1)OCO2", "inhibition": "-22.5% (inactive)"},
      {"smiles": "CC(C)(C)C(=O)NC(NC(=S)Nc1ccc(S(N)(=O)=O)cc1)C(Cl)(Cl)Cl", "note": "(centres undefined)", "inhibition": "-18.5% (inactive)"},
      {"smiles": "O=[N+]([O-])c1ccc(N2CCNCC2)cc1NCc1cccnc1", "inhibition": "-24.3% (inactive)"},
      {"smiles": "CCS(=O)(=O)Nc1cccc(-c2cc(-c3ccccc3)c3cc(C)ccc3n2)c1", "inhibition": "-8.31% (inactive)"},
      {"smiles": "CCCc1nc(SCC(=O)Nc2ccc(S(=O)(=O)N(C)C)cc2)c2ccccc2n1", "inhibition": "-25.4% (inactive)"},
      {"smiles": "Cc1cc([N+](=O)[O-])nn1CC(=O)Nc1ccc(Cc2ccncc2)cc1", "inhibition": "-27.8% (inactive)"},
      {"smiles": "COC(=O)c1ccccc1NS(=O)(=O)c1ccc2[nH]c(=O)[nH]c2c1", "inhibition": "-13.2% (inactive)"},
      {"smiles": "C[n+]1ccccc1C1CCCC/C1=N\\Nc1ccc([N+](=O)[O-])cc1[N+](=O)[O-]", "note": "(centres undefined)", "inhibition": "3.63% (inactive)"},
      {"smiles": "CCc1cccc(CC)c1NC(=O)COc1ccccc1C(=O)c1cc(C#N)c(=O)n(C2CCCCC2)c1", "inhibition": "-24.5% (inactive)"},
      {"smiles": "O=C(/C=C/NCc1ccc(F)cc1)c1ccccc1", "inhibition": "-30.4% (inactive)"},
      {"smiles": "COCCCNC(=O)Cn1cc(/C=C(\\C#N)C(=O)N2CCN(c3ccccc3)CC2)c2ccccc21", "inhibition": "-25.6% (inactive)"},
      {"smiles": "O=C(NC1CCCCCC1)c1cccnc1Sc1ccc(Cl)cc1", "inhibition": "-17.2% (inactive)"},
      {"smiles": "COc1cc(C(=S)NC2CCCCC2)ccc1O", "inhibition": "-30.2% (inactive)"},
      {"smiles": "Cc1ccc2c(c1)C1CN(C)CCC1N2C(=O)c1ccccc1NS(=O)(=O)c1ccc(F)cc1C", "note": "(centres undefined)", "inhibition": "-30.2% (inactive)"},
      {"smiles": "CC(C)OCCCNC(=O)c1cc(Sc2ccc(F)cc2)nc2ccccc12", "inhibition": "-10.5% (inactive)"},
      {"smiles": "O=C(O)CCS(=O)(=O)c1ccc(-c2ccccc2)cc1", "inhibition": "-26.8% (inactive)"}
    ]}
  ]
}
